Screen size: about 69,000 compounds; about 8,600 (12%) showed an effect of 50% or more. This is one part of a sample in which strong results are shown more often than they occur.

The assay concerns Plasmodium berghei. Briefly: Screen against P. berghei liver stage (PbLuc), transformed with Luciferase, at 10uM. As to conditions: tested at 10 uM. In kind it is functional, HepG2.
In the case of `CC(C)N(CCS(C)(=O)=O)Cc1csc(-c2ccccc2F)n1`, the INHIBITION stood at 33.2%. Turning to `COc1cccc2ccc(N3CCC(O)(c4ccc(C)cn4)CC3)nc12`, the INHIBITION was determined as -44.2%. Regarding `O=C(c1csc(-c2ccccn2)n1)N1CCCC1Cn1cccn1` (stereo unspecified), the INHIBITION was 38.8%.

On to `O=C(O)[C@@H]1CN(Cc2cnc(C3CCCCC3)nc2)C[C@H]1C1CC1`, for which the INHIBITION was determined as 29.6%. The value for `Cc1ccoc1C(=O)N1CCO[C@H]2[C@H](OCC3CCOCC3)CC[C@@H]21` was -0.182%; that for `CC(C)N1CCCC(C(=O)N2CCN(c3nsc4ccccc34)CC2)C1` (stereo unspecified) was 58.5%. Then `O=C(c1cscn1)N1CCN2C[C@H](OCc3cccnc3)C[C@H]2C1`, with 33%; and `COc1ccccc1N1CCN(C(=O)COc2c(C)occc2=O)CC1`, with 1.04%; and `Cc1noc(CNC(=O)C(C)(C)NC(=O)OC(C)(C)C)n1`, with 22%. The value for `CCc1cc(N2CCC(NCc3ccc(C)o3)CC2)ncn1` was -24.9%.

With `CN(C1CCCN(c2ccccn2)C1)S(=O)(=O)N1CCOCC1` (stereo unspecified), the INHIBITION was found to be 17.85%. As for `CO[C@H]1CN(C(=O)c2ccc[nH]2)[C@@H]2COC[C@H]12`, the INHIBITION is given as -29%. Consider `Cc1cnc(CNc2ccccc2CN(C)C(=O)c2cccs2)o1`, for which the INHIBITION was determined as 55.6%.

In the case of `c1cnc(N2CCO[C@H]3CN(Cc4csnn4)C[C@H]32)nc1`, the INHIBITION worked out at 42.7%. With `O=C(NCc1cccc(Cl)c1)C1=NOC2(CCNC2)C1` (stereo unspecified), the INHIBITION is 21.5%. The value for `CN(C)C(=O)COCc1cncc2c1CCN(Cc1ccccn1)C2` was -11%. `CC(C)(C)C1SCC(=O)Nc2c1c(O)nn2C1CCCCC1` (stereo unspecified): the INHIBITION was found to be 37.4%. Regarding `Cc1nc2c(c(=O)[nH]1)CN(C(=O)CC[C@@H]1CCCN3CCCC[C@H]13)C2`, the INHIBITION is given as -1.85%.

On to `CCNC(=O)[C@@H]1C[C@@H](NC(=O)c2ccc(C)s2)CN1Cc1ccccn1`, for which the INHIBITION is 18.9%. Then `Cc1ccc(N2CCCN(C(=O)CC3CCCO3)CC2)nn1` (stereo unspecified), with 35.3%; and `COC(=O)CN(C(=O)C(C)c1c(F)cccc1F)c1cccc(C)n1` (stereo unspecified), with 76%; and `c1cncc(-c2noc(CN3CCn4c(nnc4C4CC4)C3)n2)c1`, with 15.66%.

Regarding `COc1ccc(C(C)n2ccnc2-c2cc3n(n2)CCCNC3)cc1F` (stereo unspecified), the INHIBITION is recorded as -2.34%. For the molecule `Cc1cc(NCCNS(=O)(=O)c2cn(C)nc2C)c2ccccc2n1`, the INHIBITION is on record as -5.8%. Take `Cc1cc(N2CCN(C(=O)c3cnn(C(C)C)c3)CC2)nc(N)n1`: the INHIBITION is -2.73%. With `Cc1[nH]nc(CCC(=O)N2C[C@@H]3CC[C@H]2CN(C(=O)N(C)C)C3)c1C`, the INHIBITION turned out to be 45.4%.

Take `CNc1cc(C(=O)N(C)Cc2cc(-c3cccs3)n[nH]2)ccn1`: the INHIBITION is 47.6%. As for `CC1c2ncc(COc3cccnc3)n2CCN1C(=O)C1=CCCCC1` (stereo unspecified), the INHIBITION was found to be -6.23%. The value for `Cn1nc(C(=O)N2CCOCC2)cc1C(=O)Nc1ccc(Cl)cc1Cl` was -8.66%; that for `CN(C)S(=O)(=O)N1C[C@@H]2COC[C@]2(COc2ccccn2)C1` was 11.5%.

Take `CCn1nc(C)c(NC(=O)CN(C)C(C)c2ccon2)c1C` (stereo unspecified): the INHIBITION worked out at -22.1%. Turning to `Cn1cc(CN2C[C@@H]3COC[C@H](C(=O)Nc4cccnc4)[C@@H]3C2)cn1`, the INHIBITION was found to be 0.542%.

Take `O=C1C[C@H]2[C@@H](CCN2C(=O)c2cscn2)N1Cc1cccnc1`: the INHIBITION worked out at 13.7%. As for `O=C1NCC2(CCCN(C(=O)c3ccc4c(c3)OCCO4)CC2)O1` (stereo unspecified), the INHIBITION is reported as 42.6%.

With `CCCc1nc(CN(CC)Cc2ccc(O)c(C(=O)O)c2)no1`, the INHIBITION is reported as 14.3%. Then `CC(=O)OC1CN(c2nc3c(C)cccc3s2)C1`, with -45.6%; and `Clc1ccc(-c2nc(CN3CCCC3Cn3cncn3)co2)cc1` (stereo unspecified), with -24.2%; and `CCn1cc(NC(=O)CCc2ccc3c(c2)OCCCO3)cn1`, with 55.5%. In the case of `COc1ccc(C(=O)COc2coc(CN3CCCCC3)cc2=O)cc1`, the INHIBITION is recorded as 44.9%. Take `COCCC1(C(=O)O)CCCN(c2cc(C)c3ccccc3n2)C1` (stereo unspecified): the INHIBITION is on record as 20.2%. Then `CCOCCN1CCN(c2ncccc2C#N)CC1CC` (stereo unspecified), with 4.03%; and `Clc1cccc(C(CNc2ncccn2)N2CCOCC2)c1` (stereo unspecified), with -14.5%; and `Cc1ccc(CN2CCCn3c(nc(Cn4ccnc4)cc3=O)C2)o1`, with 10%. As for `Cc1cccc(CNC[C@H]2Cn3cc(-c4ccccc4)nc3CO2)n1`, the INHIBITION came out at -23.2%. The value for `Cc1nnc([C@H]2C[C@H]3OCC[C@H]3N(S(=O)(=O)N(C)C)C2)o1` was 54.1%; that for `Cc1ccc(OCC(O)CN2CCc3c(ncn3C3CC3)C2)cc1` (stereo unspecified) was 58.5%.

As to `CC1CCN(C(=O)c2sccc2-n2cnnn2)CC1`, the INHIBITION was determined as 20.3%. Then `CN1CC(C(=O)NC2(c3cccc(F)c3)CCOCC2)CC1=O` (stereo unspecified), with -36%; and `O=C(c1cccs1)N1CCc2nnc(COc3cncnc3)n2CC1`, with 28.2%; and `Cc1ccccc1-c1cc(C(=O)N2CCCC(n3ccnc3C)C2)[nH]n1` (stereo unspecified), with 66.7%. `CCOC(=O)N1CCN(C(=O)c2sc(-c3ccccc3)nc2C)CC1`: the INHIBITION was found to be 74.7%.

For `CCOc1cccc(CNc2cnn(CC(C)C)c2CC)c1`, the INHIBITION worked out at 39.5%. As for `Cc1cc(NC(=O)CN2CCn3c(nnc3C(C)C)C2)no1`, the INHIBITION was 63.9%. `COc1ccc(-n2ncc(C(C)NC3CCOCC3)c2C)cc1` (stereo unspecified): the INHIBITION is on record as 23.7%. The value for `CC(=O)N(Cc1noc(C2CC2)n1)C1CCN(Cc2ccccc2)C1` (stereo unspecified) was -6.44%. The value for `CCN(C)C(=O)c1cnc(-c2noc3cc(N4CCCCC4)ccc23)s1` was 76.3%. `CC(C)CN1CC2(CCN(C(=O)c3cn4cccnc4n3)CC2)CC1=O`: the INHIBITION is -13.6%. Regarding `COc1ccc2nc(CNC(=O)c3cc(C(C)C)no3)[nH]c2c1`, the INHIBITION is recorded as 73.4%. Then `COc1cccc(C(O)CN2CCN(C(=O)CCC(C)C)CC2)c1` (stereo unspecified), with 55.4%; and `CN(C)CCN(Cc1cccc(F)c1)C(=O)c1ccn(C)c(=O)c1`, with 31.1%; and `O=C(c1ccc2[nH]ccc2c1)N1CC[C@@H]2CN(CC3CC3)CCO[C@@H]2C1`, with 60.2%. For `O=C(NCCc1ccc(I)s1)N1CCC1`, the INHIBITION is listed as -7.31%. Then `O=C(NCc1ccccc1Cn1cncn1)N1CCCC1`, with -33.3%. Take `NC(=O)[C@@H]1Cc2ccccc2N1C(=O)C1CC(c2ccccc2)=NO1` (stereo partly specified): the INHIBITION is -13.6%.

For the molecule `Cc1noc(C[C@@H]2COC[C@H]3CN(C(=O)C4=CCCC4)C[C@@H]23)n1`, the INHIBITION is 34.9%. Then `CCCS(=O)(=O)N1Cc2ccnn2CC(c2nc(C)no2)C1` (stereo unspecified), with 28.2%; and `Cc1c(C(=O)NC(C)C)nnn1-c1cccc(C(F)(F)F)c1`, with 15.2%. The value for `Clc1snnc1CN1CCCCC1Cn1cncn1` (stereo unspecified) was 10.8%.

Consider `CC(C)N(C)Cc1cn2c(n1)CN(C(=O)Cc1ccsc1)CC2`, for which the INHIBITION turned out to be -9.86%. `Cn1cc(CN2CCC(F)(F)C3(CCN(c4ncccn4)C3)C2)cn1` (stereo unspecified): the INHIBITION was 9.51%. `Fc1ccc(CCC2CCCN(Cc3c[nH]cn3)C2)c(F)c1` (stereo unspecified): the INHIBITION stood at 71.2%. As for `Cc1nc(C)n(CC2CCCN(CC(=O)Nc3nncs3)C2)n1` (stereo unspecified), the INHIBITION was 12.4%. As to `CCn1cc(CN2C[C@@H]3CCCN3C[C@@H]2CCSC)c(C)n1`, the INHIBITION is given as 46.1%. The value for `CNS(=O)(=O)c1ccc(CNC(=O)C2CN(C)CCO2)cc1` (stereo unspecified) was 50%; that for `O=C(Cc1csc(-c2cccc(Cl)c2)n1)NCc1cccc(C(=O)O)c1` was 34.5%; that for `Cc1ccc(C(=O)NCCS(=O)(=O)N2CCSCC2)n1C` was -28.9%. For `NC(=O)C(CNC(=O)CCc1ccsc1)Cc1ccc(F)cc1` (stereo unspecified), the INHIBITION was 13.1%. The value for `O=C(Nc1ccc(F)cc1)C1CSCN1` (stereo unspecified) was 3.38%; that for `CC(C)CS(=O)(=O)CC(=O)NC1CCCCNC1=O` (stereo unspecified) was -79.1%; that for `O=C(NCC1CCC2(CC1)OCCO2)c1ccncc1F` was 57.7%. The value for `CN(CCCc1ccc(C(F)(F)F)cc1)Cc1nccn1C` was 66.8%; that for `O=C(CN1CCN(c2ccc3nncn3n2)CC1)NC1CCCCC1` was -4.16%. Consider `CCCNC(c1ccc(F)cc1)c1cccnc1` (stereo unspecified), for which the INHIBITION is listed as 42.1%.

Consider `Nc1nc(O)cc(N2CCC(c3cc(Cc4ccccc4)n[nH]3)CC2)n1`, for which the INHIBITION is on record as 47%. Consider `CCCN(CCc1ccccc1)c1ncnc2oc(C)nc12`, for which the INHIBITION was determined as 25.4%. `COc1cccc(CN2CCCC2c2c(C)nn(C)c2C)c1` (stereo unspecified): the INHIBITION is -14.8%. Then `COCC(NC(=O)c1ccc[nH]1)c1cccc(C(F)(F)F)c1` (stereo unspecified), with 51.3%; and `Cc1cc(C[C@@H]2CCC[C@H]2NCc2c[nH]nc2-c2ccccc2)on1`, with 5.56%.

As for `O=C(NCCN1CCNC1=O)c1cc(-c2ccc(O)cc2)n[nH]1`, the INHIBITION turned out to be 10.7%. `CN(C)CC(=O)N1CCc2sc(C(=O)NCC3CC3)cc21`: the INHIBITION came out at -17.1%.

For `Cc1nnc(NCCn2nc(C)c(Cl)c2C)o1`, the INHIBITION was determined as 26.8%. The value for `COCCC(=O)N1CCC(c2cc(O)n(C)n2)C1` (stereo unspecified) was 0.301%; that for `c1ccc(NC[C@@H]2CCC[C@@H]3CN(c4ncccn4)C[C@@H]32)nc1` was 48.4%. Turning to `Cc1ncc(C(=O)N2CCOC(C(=O)N3CCCCC3)C2)c(C)n1` (stereo unspecified), the INHIBITION was -5.6%. Then `O=C(NCc1cccs1)[C@H]1CC[C@@H]2[C@@H](CCN2Cc2ccoc2)O1`, with -5.31%; and `Cc1nc2c(NC(CC(C)(C)C)c3cccnc3)ncnc2o1` (stereo unspecified), with 34.4%. As for `CCN(C(=O)CCn1cccn1)C1CC1`, the INHIBITION is 36.2%. The value for `CNC(=O)NC(=O)CCSCc1cc(F)cc2cccnc12` was 11.5%; that for `CN(Cc1ccc(N(C)C)cc1)C(=O)CS(=O)(=O)c1ccc(Cl)cc1` was 64.3%; that for `CNC(=O)CNCc1c[nH]nc1-c1cc2ccccc2o1` was 1.51%. For the molecule `O=C(NCc1cc[nH]n1)NCC(c1ccccc1)N1CCOCC1` (stereo unspecified), the INHIBITION was determined as 15.8%.

For the molecule `COc1ccc(OC2CCN(C(=O)C3CCCN(C)C3)CC2)cc1` (stereo unspecified), the INHIBITION was 67.5%.

In the case of `Cc1cccc(CNCc2ccc(NC(=O)NC(C)C)cc2)c1`, the INHIBITION is reported as 47.1%. The value for `CC(=O)c1cccc(-c2nc3c([nH]2)CCNC3)c1F` was 37.8%. With `Cn1cnc2c1CCN(Cc1csc(-c3ccccc3F)n1)C2`, the INHIBITION is on record as 70.7%. The value for `Cc1nc(-c2ccccc2)cc2nn(CC(N)=O)c(=O)n12` was 28.6%.

For the origin of these results see ChEMBL document CHEMBL4513216, “Probing the Open Global Health Chemical Diversity Library for Multistage-Active Starting Points for Next-Generation Antimalarials” (ACS Infect Dis, 2020).
